For 27 molecules, outcome and AC50 results are on record in PubChem BioAssay (EPA / NIEHS).

Test [1] has as its target human MET Proto-Oncogene, Receptor Tyrosine Kinase (MET), MET (gene 4233) (UniProt P08581). The test can be described thus: NVS_ENZ_hMet: NovaScreen (NVS) Enzymatic Assay for human MET Proto-Oncogene, Receptor Tyrosine Kinase (MET) (AID 2283180). The method, boiled down: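 Cell-free MET kinase assay using recombinant protein and fluorescent substrate, with mobility-shift separation; read 1 h after dosing. Primary duplicate at 25 uM; actives in singleton concentration-response to 50 uM maximum. Signal loss versus DMSO.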

Test [2] concerns the target Protein deacetylase HDAC6 (Homo sapiens) (UniProt Q9UBN7). Nature of the test: NVS_ENZ_hHDAC6: NovaScreen (NVS) Enzymatic Assay for human Histone Deacetylase 6 (HDAC6) (AID 2283164). An outline of the steps:
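Recombinant human HDAC6 with fluorescent substrate, 1 h; product separated from substrate by electrophoretic mobility shift. Primary screen in duplicate at 25 uM; actives retested singly in concentration-response up to 50 uM, fitted relative to DMSO.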

The target of test [3] is human Fibroblast Growth Factor Receptor 1 (FGFR1), FGFR1 (gene 2260) (UniProt P11362). Nature of the test: NVS_ENZ_hFGFR1: NovaScreen (NVS) Enzymatic Assay for human Fibroblast Growth Factor Receptor 1 (FGFR1) (AID 2283159). An outline of the steps: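 Cell-free recombinant kinase with fluorescent substrate, product separated by electrophoretic mobility shift; read 1 hour after dosing, loss of signal relative to DMSO. Initial screen in duplicate at 25 uM, actives followed in concentration series.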
Chain of human Fibroblast Growth Factor Receptor 1 (FGFR1), FGFR1 (gene 2260) (P11362 whole entry, looked up): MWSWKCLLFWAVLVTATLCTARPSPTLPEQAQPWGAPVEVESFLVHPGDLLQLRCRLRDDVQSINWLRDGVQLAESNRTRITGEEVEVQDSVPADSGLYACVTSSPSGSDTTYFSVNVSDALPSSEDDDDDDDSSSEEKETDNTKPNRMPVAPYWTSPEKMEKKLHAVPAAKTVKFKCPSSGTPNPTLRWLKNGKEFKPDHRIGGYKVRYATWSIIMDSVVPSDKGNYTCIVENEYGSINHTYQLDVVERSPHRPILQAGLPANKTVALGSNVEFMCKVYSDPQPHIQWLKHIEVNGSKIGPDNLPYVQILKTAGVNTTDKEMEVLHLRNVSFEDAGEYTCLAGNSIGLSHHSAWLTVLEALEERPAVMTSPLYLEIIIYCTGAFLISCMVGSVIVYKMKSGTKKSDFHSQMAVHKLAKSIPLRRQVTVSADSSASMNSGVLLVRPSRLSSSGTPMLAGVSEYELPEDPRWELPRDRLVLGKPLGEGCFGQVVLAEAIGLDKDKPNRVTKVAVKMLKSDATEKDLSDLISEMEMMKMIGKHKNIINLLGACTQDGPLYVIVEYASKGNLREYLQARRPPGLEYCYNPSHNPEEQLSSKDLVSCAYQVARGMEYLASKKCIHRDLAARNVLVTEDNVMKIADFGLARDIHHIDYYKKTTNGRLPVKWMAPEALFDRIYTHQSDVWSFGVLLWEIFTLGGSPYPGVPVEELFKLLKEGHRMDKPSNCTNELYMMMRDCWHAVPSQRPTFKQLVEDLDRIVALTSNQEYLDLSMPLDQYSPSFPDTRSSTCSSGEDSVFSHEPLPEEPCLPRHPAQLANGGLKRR

In test [4] the target is human Ephrin type-B Receptor 2 (EphB2), EPHB2 (gene 2048) (UniProt P29323). Nature of the test: NVS_ENZ_hEphB2: NovaScreen (NVS) Enzymatic Assay for human Ephrin type-B Receptor 2 (EphB2) (AID 2283156). An outline of the steps:
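Recombinant kinase with fluorescent substrate, product separated by electrophoretic mobility shift, read 1 h after dosing. Duplicate 25 uM screen, then singleton concentration-response to 50 uM max; loss of signal versus DMSO.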

For test [5], the system named is rat Monoamine Oxidase, MAO-A, Central (MAOAC), gene 29253. The test can be described thus: NVS_ENZ_rMAOAC: NovaScreen (NVS) Enzymatic Assay for rat Monoamine Oxidase, MAO-A, Central (MAOAC) (AID 2283243).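 Note: potency refers to inhibition seen as signal drop below DMSO baseline.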 An outline of the steps: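 Steps: rat brain protein extract dosed with test chemical (25 uM, duplicate, primary); incubated 1.5 h; radiolabelled product separated from substrate and counted. Signal loss versus DMSO scored as inhibition.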

Test [6] has as its target human Mitogen-Activated Protein Kinase 1 (MAPK 1), MAPK1 (gene 5594) (UniProt P28482). Nature of the test: NVS_ENZ_hMAPK1: NovaScreen (NVS) Enzymatic Assay for human Mitogen-Activated Protein Kinase 1 (MAPK 1) (AID 2283175). An outline of the steps:
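Cell-free recombinant human MAPK1 enzymatic assay, fluorescence/electrophoretic mobility shift read at 1 h; loss of signal vs DMSO. Primary screen in duplicate at 25 uM; actives (e.g. ≥30% inhibition) run as concentration-response up to 50 uM.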

The target of test [7] is rat Monoamine Oxidase, MAO-B, Central (MAOBC), Maob (gene 25750) (UniProt P19643). Nature of the test: NVS_ENZ_rMAOBC: NovaScreen (NVS) Enzymatic Assay for rat Monoamine Oxidase, MAO-B, Central (MAOBC) (AID 2283238). The method, boiled down:
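Rat brain tissue extract served as the cell-free MAO-B source; enzyme activity was read by scintillation counting 1.17 hours after compound addition. Loss of signal versus DMSO baseline was fitted; primary single-concentration screen at 25 uM, follow-up concentration-response up to 50 uM.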

Test [8] addresses rat Corticotropin Releasing Factor Receptor (CRF), Crhr1 (gene 58959) (UniProt P35353). Nature of the test: NVS_GPCR_rCRF: NovaScreen (NVS) G Protein-Coupled Receptor Assay for rat Corticotropin Releasing Factor Receptor (CRF) (AID 2283300). The method, boiled down: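 Rat cortical membranes used as receptor source in a radioligand competitive displacement binding assay; scintillation read 2 h after dosing. Primary screen run in duplicate at 25 uM; loss of signal versus DMSO baseline indicates binding.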

In test [9] the target is Norway rat Vesicular Monoamine Transporter (VMAT2), neurotransmitter transporter, Slc18a2 (gene 25549) (UniProt Q01827). The test can be described thus: NVS_TR_rVMAT2: NovaScreen (NVS) Transporter Assay for Norway rat Vesicular Monoamine Transporter (VMAT2), neurotransmitter transporter (AID 2283376).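 Note: actives lower the bound radioligand signal below the DMSO level.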 An outline of the steps:
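Rat forebrain tissue preparation used in a cell-free radioligand binding format; displacement read by filter-based scintillation counting 1 hour after dosing. Primary screen in duplicate at 25 uM, actives then run in concentration series; loss of signal versus DMSO baseline.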

The target in test [10] is rat Gamma-Aminobutyric Acid Type A Receptor BDZ, alpha 6 site (GABARa6), Gabra6 (gene 29708) (UniProt P30191). The test can be described thus: NVS_LGIC_rGABARa6: NovaScreen (NVS) Ligand-Gated Ion Channel Assay for rat Gamma-Aminobutyric Acid Type A Receptor BDZ, alpha 6 site (GABARa6) (AID 2283339). An outline of the steps: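 Rat cerebellar membranes; radioligand binding, filtration and scintillation counting, read 1 h after dosing. Single-concentration duplicate screen at 25 uM, then concentration-response up to 50 uM for actives; loss of signal fitted versus DMSO baseline.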

Test [11] concerns the target human Matrix Metalloproteinase-1 (MMP1), MMP1 (gene 4312) (UniProt P03956). The test can be described thus: NVS_ENZ_hMMP1: NovaScreen (NVS) Enzymatic Assay for human Matrix Metalloproteinase-1 (MMP1) (AID 2283181). The method, boiled down: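 Human MMP1 enzyme activity measured by fluorescence 1 h after dosing, cell-free, with a specific substrate. Screened in duplicate at 25 uM; hits (e.g. 30% inhibition) run in concentration-response up to 50 uM; loss of signal versus DMSO.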

In test [12] the target is rat Acetylcholinesterase (AChE), Ache (gene 83817) (UniProt P37136). Nature of the test: NVS_ENZ_rAChE: NovaScreen (NVS) Enzymatic Assay for rat Acetylcholinesterase (AChE) (AID 2283233). The method, boiled down: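 Rat brain membrane acetylcholinesterase activity measured colorimetrically 0.33 h after compound addition, loss of signal relative to DMSO. Primary screen in duplicate at 25 uM; actives re-run as concentration-response with 50 uM top concentration.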

Test [13] addresses rat Monoamine Oxidase, MAO-B, Peripheral (MAOBP), Maob (gene 25750) (UniProt P19643). Nature of the test: NVS_ENZ_rMAOBP: NovaScreen (NVS) Enzymatic Assay for rat Monoamine Oxidase, MAO-B, Peripheral (MAOBP) (AID 2283242).
For test [14], the target named is human p21 Activated Kinase 4 (PAK4), PAK4 (gene 10298) (UniProt O96013). The test can be described thus: NVS_ENZ_hPAK4: NovaScreen (NVS) Enzymatic Assay for human p21 Activated Kinase 4 (PAK4) (AID 2283189). An outline of the steps:
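Cell-free recombinant human PAK4 activity assay; fluorescent substrate and product separated by electrophoretic mobility shift, read 1 h after dosing. Initially tested in duplicate at 25 uM, relative to DMSO baseline.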

Test [15] is described as follows: ATG_M_32_XSP2: Attagene TRANS-FACTORIAL Multi-Species (XSP2) HepG2 Assay for M19 Transcription Factor (Internal Marker) (AID 2283826). The method, boiled down:
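Read-out: reporter mRNA quantified by RT-PCR, FAM labeling, HpaI digestion and capillary electrophoresis, 24 h after dosing transfected HepG2 cells. Medium carried 3 nM 6-alpha-fluorotestosterone plus 1.5 nM norgestrel; gain of signal fitted against DMSO.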

Test [16] has as its system rat Monoamine Oxidase, MAO-A, Peripheral (MAOAP), gene 29253. Nature of the test: NVS_ENZ_rMAOAP: NovaScreen (NVS) Enzymatic Assay for rat Monoamine Oxidase, MAO-A, Peripheral (MAOAP) (AID 2283237). An outline of the steps: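 Rat liver mitochondrial membranes served as the MAO-A source, with enzyme activity measured by radiometric scintillation counting 1.17 hours after dosing. Loss of signal was fitted against DMSO; primary screen used 25 uM in duplicate, follow-up used concentration series.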

Results filed as inconclusive are left out. Activity calls are given as the source filed them. Rule for the calls: active = hit-call score of the fitted dose curve at least 0.9, where 1 is the maximum; inconclusive = response in the unintended direction; inactive = score below 0.9.

Chain of human Matrix Metalloproteinase-1 (MMP1), MMP1 (gene 4312) (P03956 whole entry, looked up): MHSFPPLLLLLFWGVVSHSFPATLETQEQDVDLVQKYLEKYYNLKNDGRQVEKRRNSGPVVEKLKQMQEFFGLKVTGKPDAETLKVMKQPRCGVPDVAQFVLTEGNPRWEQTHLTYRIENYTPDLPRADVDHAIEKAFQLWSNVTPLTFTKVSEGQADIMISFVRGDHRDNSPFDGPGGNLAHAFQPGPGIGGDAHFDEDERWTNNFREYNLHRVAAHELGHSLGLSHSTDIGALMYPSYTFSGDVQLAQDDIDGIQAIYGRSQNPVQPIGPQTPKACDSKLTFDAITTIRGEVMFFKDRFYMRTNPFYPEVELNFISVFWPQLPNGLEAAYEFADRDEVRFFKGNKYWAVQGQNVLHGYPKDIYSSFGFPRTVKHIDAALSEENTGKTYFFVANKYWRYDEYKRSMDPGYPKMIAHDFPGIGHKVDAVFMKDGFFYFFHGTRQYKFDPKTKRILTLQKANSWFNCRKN
Chain of human p21 Activated Kinase 4 (PAK4), PAK4 (gene 10298) (O96013 whole entry, looked up): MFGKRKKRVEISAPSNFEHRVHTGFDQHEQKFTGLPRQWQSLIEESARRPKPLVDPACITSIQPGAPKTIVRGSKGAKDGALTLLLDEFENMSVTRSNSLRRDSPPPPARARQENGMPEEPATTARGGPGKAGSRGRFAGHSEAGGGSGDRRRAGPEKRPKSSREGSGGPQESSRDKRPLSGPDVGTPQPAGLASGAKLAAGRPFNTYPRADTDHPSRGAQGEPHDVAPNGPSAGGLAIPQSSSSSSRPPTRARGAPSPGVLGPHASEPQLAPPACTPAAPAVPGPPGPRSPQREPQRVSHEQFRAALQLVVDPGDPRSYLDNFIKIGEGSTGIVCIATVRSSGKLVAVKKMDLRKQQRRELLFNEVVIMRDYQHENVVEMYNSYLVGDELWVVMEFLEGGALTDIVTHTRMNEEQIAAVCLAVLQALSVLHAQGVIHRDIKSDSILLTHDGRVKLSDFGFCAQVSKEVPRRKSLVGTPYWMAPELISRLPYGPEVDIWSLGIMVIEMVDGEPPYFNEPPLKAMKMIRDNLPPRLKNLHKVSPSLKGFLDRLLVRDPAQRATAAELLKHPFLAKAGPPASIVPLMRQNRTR
Chain of rat Monoamine Oxidase, MAO-B, Central (MAOBC), Maob (gene 25750) (P19643 whole entry, looked up): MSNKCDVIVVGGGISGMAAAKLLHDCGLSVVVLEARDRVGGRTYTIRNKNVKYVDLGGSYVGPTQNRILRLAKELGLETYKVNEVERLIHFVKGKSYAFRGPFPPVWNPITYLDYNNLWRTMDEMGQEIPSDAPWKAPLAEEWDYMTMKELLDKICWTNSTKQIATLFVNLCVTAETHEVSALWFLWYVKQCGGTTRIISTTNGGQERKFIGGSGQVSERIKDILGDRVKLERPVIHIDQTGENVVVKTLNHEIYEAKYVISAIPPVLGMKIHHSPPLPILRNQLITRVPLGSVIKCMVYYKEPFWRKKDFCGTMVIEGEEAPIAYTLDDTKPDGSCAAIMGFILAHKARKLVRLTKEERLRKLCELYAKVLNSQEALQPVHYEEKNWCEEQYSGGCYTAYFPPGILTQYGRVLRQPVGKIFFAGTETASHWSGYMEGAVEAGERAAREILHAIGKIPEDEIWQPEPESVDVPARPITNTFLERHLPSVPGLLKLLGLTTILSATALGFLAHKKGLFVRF
Chain of Protein deacetylase HDAC6 (Homo sapiens) (Q9UBN7 whole entry, looked up): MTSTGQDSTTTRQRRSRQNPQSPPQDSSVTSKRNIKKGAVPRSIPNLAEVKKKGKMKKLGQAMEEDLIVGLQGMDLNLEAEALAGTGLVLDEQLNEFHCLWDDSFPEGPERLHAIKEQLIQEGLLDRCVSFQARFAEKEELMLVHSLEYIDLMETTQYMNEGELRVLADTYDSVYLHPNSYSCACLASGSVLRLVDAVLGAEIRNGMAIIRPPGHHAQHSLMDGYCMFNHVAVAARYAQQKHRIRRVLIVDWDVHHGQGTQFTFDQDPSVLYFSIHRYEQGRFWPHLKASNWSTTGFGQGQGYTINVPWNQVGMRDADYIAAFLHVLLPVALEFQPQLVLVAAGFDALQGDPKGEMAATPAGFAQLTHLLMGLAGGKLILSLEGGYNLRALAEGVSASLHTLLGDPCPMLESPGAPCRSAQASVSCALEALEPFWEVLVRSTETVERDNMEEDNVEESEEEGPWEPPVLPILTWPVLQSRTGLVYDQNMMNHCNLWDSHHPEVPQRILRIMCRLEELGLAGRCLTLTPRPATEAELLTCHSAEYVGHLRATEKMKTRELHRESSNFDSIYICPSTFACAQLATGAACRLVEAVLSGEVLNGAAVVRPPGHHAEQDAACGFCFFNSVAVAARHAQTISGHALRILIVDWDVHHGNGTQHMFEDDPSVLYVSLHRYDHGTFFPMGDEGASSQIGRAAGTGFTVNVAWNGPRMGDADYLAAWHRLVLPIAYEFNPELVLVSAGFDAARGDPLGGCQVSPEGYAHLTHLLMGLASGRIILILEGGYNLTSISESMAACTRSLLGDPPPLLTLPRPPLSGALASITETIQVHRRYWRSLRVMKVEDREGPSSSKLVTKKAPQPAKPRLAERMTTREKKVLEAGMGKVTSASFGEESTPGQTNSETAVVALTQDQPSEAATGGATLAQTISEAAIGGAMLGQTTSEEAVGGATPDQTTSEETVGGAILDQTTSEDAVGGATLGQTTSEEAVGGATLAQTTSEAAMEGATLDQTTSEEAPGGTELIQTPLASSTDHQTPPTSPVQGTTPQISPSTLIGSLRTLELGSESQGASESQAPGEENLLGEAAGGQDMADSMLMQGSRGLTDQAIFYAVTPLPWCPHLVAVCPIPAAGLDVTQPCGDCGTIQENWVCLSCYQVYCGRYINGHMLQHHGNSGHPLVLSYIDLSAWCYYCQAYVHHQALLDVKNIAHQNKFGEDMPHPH
Chain of rat Monoamine Oxidase, MAO-B, Peripheral (MAOBP), Maob (gene 25750) (P19643 whole entry, looked up): as the sequence (P19643 whole entry, looked up) above
Chain of human MET Proto-Oncogene, Receptor Tyrosine Kinase (MET), MET (gene 4233) (P08581 whole entry, looked up): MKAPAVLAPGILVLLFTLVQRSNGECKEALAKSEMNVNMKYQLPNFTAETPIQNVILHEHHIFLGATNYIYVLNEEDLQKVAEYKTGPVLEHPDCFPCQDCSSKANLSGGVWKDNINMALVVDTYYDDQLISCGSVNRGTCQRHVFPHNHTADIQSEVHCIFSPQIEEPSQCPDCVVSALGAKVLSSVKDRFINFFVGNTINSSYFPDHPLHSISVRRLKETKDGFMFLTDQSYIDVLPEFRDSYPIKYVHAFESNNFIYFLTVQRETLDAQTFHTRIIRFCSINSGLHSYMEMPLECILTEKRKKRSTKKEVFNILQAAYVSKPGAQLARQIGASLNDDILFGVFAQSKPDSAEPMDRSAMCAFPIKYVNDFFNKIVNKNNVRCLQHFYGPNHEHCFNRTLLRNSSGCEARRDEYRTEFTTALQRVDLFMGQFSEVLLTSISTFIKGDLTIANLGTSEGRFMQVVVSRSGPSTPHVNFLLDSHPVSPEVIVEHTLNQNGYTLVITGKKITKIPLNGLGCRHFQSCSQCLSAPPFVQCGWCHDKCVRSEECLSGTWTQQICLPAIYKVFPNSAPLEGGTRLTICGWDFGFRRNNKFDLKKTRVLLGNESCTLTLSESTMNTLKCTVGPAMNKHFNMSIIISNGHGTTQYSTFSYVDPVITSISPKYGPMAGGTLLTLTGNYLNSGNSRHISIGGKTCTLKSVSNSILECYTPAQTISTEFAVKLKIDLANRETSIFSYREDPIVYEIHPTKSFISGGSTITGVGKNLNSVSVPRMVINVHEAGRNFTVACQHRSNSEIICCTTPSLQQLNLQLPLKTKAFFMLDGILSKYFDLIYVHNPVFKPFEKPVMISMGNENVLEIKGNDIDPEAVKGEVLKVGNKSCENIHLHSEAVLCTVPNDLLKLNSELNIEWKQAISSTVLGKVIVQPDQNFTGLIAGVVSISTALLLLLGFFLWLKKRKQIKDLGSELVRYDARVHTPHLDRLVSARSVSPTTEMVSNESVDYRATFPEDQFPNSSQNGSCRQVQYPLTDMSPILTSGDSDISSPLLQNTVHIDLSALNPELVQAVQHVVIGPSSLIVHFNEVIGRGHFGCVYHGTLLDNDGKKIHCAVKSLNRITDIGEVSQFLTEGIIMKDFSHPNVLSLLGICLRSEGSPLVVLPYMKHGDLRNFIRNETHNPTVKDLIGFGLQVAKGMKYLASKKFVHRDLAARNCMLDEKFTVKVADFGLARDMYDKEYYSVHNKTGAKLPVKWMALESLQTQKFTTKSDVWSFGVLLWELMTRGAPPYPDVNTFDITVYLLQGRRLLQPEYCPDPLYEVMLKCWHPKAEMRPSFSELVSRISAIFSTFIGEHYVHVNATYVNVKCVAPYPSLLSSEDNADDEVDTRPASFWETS

Consider `OCC(CO)n1cnc(-c2ccc(F)cc2)c1-c1ccnc(Oc2ccccc2)n1`, for which the molecule was called inactive in test [1].
On to `Cc1occc(=O)c1O`, for which the molecule was classed as inactive in [2].
As for `CN(C)CCCN1c2ccccc2Sc2ccc(Cl)cc21`, in [3], the molecule was classed as inactive.
On to `CCCCCCC(C)OC(=O)COc1nc(F)c(Cl)c(N)c1Cl` (configuration not stated), for which the molecule was classed as inactive in [4] and in test [5].
On to `CCCCCCC(=O)O`, for which the molecule was called inactive in [3] and in test [2].
For `CC(C)(O)c1ccc(CNC(=O)c2cccnc2Oc2ccc(F)cc2)cc1`, in test [3], the result was inactive.
For `O=C(O)c1cccc(C[C@@H]2COc3ccc(OCc4nc5cc(F)ccc5s4)cc3[C@@H]2O)c1`, the molecule was classed as inactive in test [3], in test [6], in [8] and in test [9]. Besides, the AC50 – broadly, the midpoint of the concentration-response curve, whichever way the signal moves – in test [7] is 17.8 µM (active); in [5] it was 21 µM (active).
With `CC[C@H](C)[C@@H](C(=O)O)n1sc2ccccc2c1=O`, the outcome in test [3] and in test [10] was inactive.
Regarding `Cn1cnc2c1c(=O)[nH]c(=O)n2C`, the molecule was called inactive in test [11] and in test [12].
Turning to `CC(=O)S[C@H](C(=O)N[C@H]1Cc2ccccc2[C@H]2CCC[C@@H](C(=O)O)N2C1=O)C(C)C`, the molecule was classed as inactive in test [11].
`CCc1cc(C2=C(C(=O)O)N(c3ccccc3C(F)(F)F)S(=O)(=O)c3ccccc32)cc2c1OCO2`: the AC50 in test [11] was 12.3 µM (active).
Consider `c1ccc(C(O[C@@H]2CCCN(CCc3ccc4c(c3)OCO4)C2)c2ccccc2)cc1`, for which the AC50 was 8.81 µM (active) in [11], 14.9 µM (active) in test [7] and 22 µM (active) in [13].
Regarding `CCCCCCCC[Si](OCC)(OCC)OCC`, the outcome in test [14] was inactive.
As for `CCCCN1C(=O)[C@@H]([C@H](O)C2CCCCC2)NC(=O)C12CCN(Cc1ccc(Oc3ccc(C(=O)O)cc3)cc1)CC2`, in test [11], the outcome was inactive.
In the case of `CCc1nn(C2CCCCC2)c2cc(C3(C#N)CCC(C(=O)O)CC3)ccc12` (configuration not stated), the AC50 in [11] was 12.1 µM (active).
Turning to `CO[C@@H]1COCC[C@@H]1N[C@@H]1CC[C@@](C(=O)N2CCc3ncc(C(F)(F)F)cc3C2)(C(C)C)C1`, the result in [11] was inactive.
In the case of `Cc1ccc([N+](=O)[O-])cc1N`, the molecule was classed as inactive in test [11]. Moreover, the half-maximal activity concentration (AC50) in [7] was 14.7 µM (active); in test [13], 26.1 µM (active).
As to `O=C(N[C@@H](Cc1ccccc1)[C@@H](O)C(=O)N1C[C@@H](O)[C@@H](O)C1)c1cc2cc(Cl)ccc2[nH]1`, the molecule was classed as inactive in [11] and in test [7].
In the case of `CCC(C)c1ccccc1O` (configuration not stated), the AC50 in test [11] was 11.9 µM (active).
Turning to `COc1ccc([N+](=O)[O-])cc1N`, the results for the concentration at half-maximal activity (AC50) in test [11] and in test [7] were 10.8 µM (active) and 25 µM (active), respectively.
Consider `O=C(O)c1cccnc1`, for which the molecule was classed as inactive in test [11] and in test [7].
As for `Cc1cc(Cc2ccc(N)c(C)c2)ccc1N`, the result in [14] was inactive.
For `O=P(OC(CCl)CCl)(OC(CCl)CCl)OC(CCl)CCl`, the outcome in test [11] and in test [15] was inactive.
`CC(C)c1cccc(C(C)C)c1NC(=O)NS(=O)(=O)c1cc(C(C)(C)O)co1`: the AC50 in [11] was 37.1 µM (active).
On to `Cc1ccc2oc(CN(Cc3ccccc3)C(=O)Nc3c(F)cc(F)cc3F)c(-c3ccc(Cl)cc3)c2c1`, for which the result in test [14] was inactive.
With `C=CCCCCCCCCCCCC`, the outcome in [11] and in test [14] was inactive.
Take `CCc1cc(SCc2sc(-c3ccc(C(F)(F)F)cc3)nc2CN2CCN(c3ccc(OC)cc3)CC2)ccc1OCC(=O)O`: the AC50 was 1.06 µM (active) in test [11], 25 µM (active) in test [16] and 15 µM (active) in [7].
